Among the data in PubChem BioAssay (EPA / NIEHS) are outcome and AC50 values, retold here.

Inconclusive results are not listed. The source made the active and inactive calls. The calls were made as follows: active = hit-call score of the fitted dose curve at least 0.9, where 1 is the maximum; inconclusive = response in the unintended direction; inactive = score below 0.9.

As usually defined, the AC50 is the concentration at which the activity in the assay is half-maximal.

Assay [1] deals with bovine Estrogen Receptor (ER), ESR1 (gene 407238) (UniProt P49884). Put plainly: NVS_NR_bER: NovaScreen (NVS) Nuclear Receptor Binding Assay for bovine Estrogen Receptor (ER) (AID 2283345).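 Also: actives lower the bound radioligand count which means they displace the ER ligand.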 A digest of the protocol: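 Cell-free radioligand binding with receptor from bovine uterine membranes, read by scintillation counting 18 h after dosing. Loss of specific binding was scored against DMSO; primary screen at 25 uM in duplicate, actives then run as concentration series.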

Assay [2] deals with Estrogen receptor (Homo sapiens) (UniProt P03372). Put plainly: NVS_NR_hER: NovaScreen (NVS) Nuclear Receptor Binding Assay for human Estrogen Receptor (ER) (AID 2283348). Put shortly:
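Scintillation signal from bound radioligand was measured 18 hours after chemical addition to cell-free MCF7 protein extracts, with DMSO as baseline. Activity was scored as signal loss; compounds ran first at 25 uM in duplicate.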

Assay [3] has the same target. Put plainly: OT_ER_ERaERa_1440: Odyssey Thera (OT) 24-hour HEK293T Protein-Complementation Assay for Estrogen Receptor-alpha/-alpha Homodimer (AID 2283349).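 Also: hits raise fluorescence above DMSO for agonists and antagonists alike.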 Put shortly: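 Protein-fragment complementation between two human ERα ligand-binding domains (aa 310-547) in stably transfected HEK293T cells was monitored after 24 h treatment, using fluorescence intensity relative to vehicle controls.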

For assay [4] the target is unchanged. Put plainly: OT_ER_ERaERa_0480: Odyssey Thera (OT) 8-hour HEK293T Protein-Complementation Assay for Estrogen Receptor-alpha/-alpha Homodimer (AID 2283351).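 Also: rise in fluorescence from reassembled reporter fragments on ERα LBD homodimer in nucleus or whole cell.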 A digest of the protocol:
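Binding reporter in which dimerisation of ERα LBD (aa 310-547) fusions reconstitutes a fluorescent reporter in HEK293T cells. Compounds incubated 8 h; mean fluorescence intensity increase versus DMSO scored.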

Assay [5] addresses T1, Estrogen receptor (Homo sapiens) + Estrogen receptor beta (Homo sapiens) (UniProt P03372+Q92731). Briefly: OT_ER_ERaERb_0480: Odyssey Thera (OT) 8-hour HEK293T Protein-Complementation Assay for Estrogen Receptor-alpha/-beta Heterodimer (AID 2283352). A digest of the protocol:
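Fluorescence increase from reconstituted reporter fragments, quantified by laser scanning cytometer, reflects ER-alpha/ER-beta heterodimer formation in human HEK293T cells. Exposure 8 h; positive-direction fitting against DMSO vehicle.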

The target of assay [6] is T1, Estrogen receptor (Homo sapiens) + Estrogen receptor beta (Homo sapiens). Briefly: OT_ER_ERaERb_1440: Odyssey Thera (OT) 24-hour HEK293T Protein-Complementation Assay for Estrogen Receptor-alpha/-beta Homodimer (AID 2283356).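 Also: heteromer of ER alpha and ER beta binding domains; hits raise reporter fluorescence and both agonists and antagonists give an increase.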 A digest of the protocol:
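Fragment complementation between ER alpha (310-547) and ER beta (263-489) ligand-binding domains in HEK293T cells; signal read 24 h post-dosing by laser scanning cytometer. Gain of fluorescence relative to DMSO fitted.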

Assay [7] addresses chimpanzee Androgen Receptor (AR), AR (gene 747460) (UniProt O97775). Briefly: NVS_NR_cAR: NovaScreen (NVS) Nuclear Receptor Binding Assay for chimpanzee Androgen Receptor (AR) (AID 2283346).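 Also: radioligand displacement from AR measured by scintillation counting in a cell-free assay; a loss of bound radioligand signal versus DMSO counts as binding.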 A digest of the protocol: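 Cell-free competition binding with insect-cell (Sf9/Sf21) extracted chimpanzee AR; scintillation signal from lysate at 72 h. Screened in duplicate at 25 uM, then concentration-response for actives; fitting relative to DMSO.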

The next assay addresses PGR (gene 5241) (UniProt P06401). Briefly: NVS_NR_hPR: NovaScreen (NVS) Nuclear Receptor Binding Assay for human Progestron Receptor (PR) (AID 2283360).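 Also: active means loss of bound radioligand signal versus DMSO baseline.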 Put shortly:
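Cell-free radioligand binding using receptor protein extracted from T47D cells, read by scintillation counting 18 hours after dosing. Loss of signal relative to DMSO baseline indicates displacement; primary screen single concentration 25 uM in duplicate, actives followed in concentration series.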

Assay [8] has as its target Androgen Receptor/SRC-1 Co-activator, AR (gene 367) (UniProt P10275). Put plainly: OT_AR_ARSRC1_0960: Odyssey Thera (OT) 16-hour HEK293T Protein-Complementation Assay for Androgen Receptor/SRC-1 Co-activator (AID 2283353).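 Also: actives raise the signal above DMSO so potency reflects increased AR and SRC-1 complex.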 A digest of the protocol:
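Interaction of AR with SRC-1 was followed by YFP fragment complementation in HEK293T cells after 16 h of dosing. Gain of nuclear-over-cytoplasmic 488 nm fluorescence against DMSO controls defined activity.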

Assay [9] deals with human Peroxisome Proliferator-activated Receptor alpha (PPARa), PPARA (gene 5465) (UniProt Q07869). Put plainly: NVS_NR_hPPARa: NovaScreen (NVS) Nuclear Receptor Binding Assay for human Peroxisome Proliferator-activated Receptor alpha (PPARa) (AID 2283359).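 Also: activity means loss of TR-FRET signal versus DMSO baseline.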 Put shortly:
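Chemicals were first screened in duplicate at 25 uM, and active ones were retested across concentration series. Binding was monitored by TR-FRET one hour after dosing, with decreased signal against DMSO counted as activity.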

Assay [10] concerns the target Retinoic acid receptor alpha (Homo sapiens) (UniProt P10276). Briefly: NVS_NR_hRAR_Antagonist: NovaScreen (NVS) Nuclear Receptor Binding Assay for human Retinoic Acid Alpha Receptor Antagonism (RAR) (AID 2283358). A digest of the protocol:
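TR-FRET, cell-free, antagonist format; 2 h incubation after dosing; DMSO = baseline; signal loss fitted; 25 uM duplicate primary, then conc. series.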

Chain of Retinoic acid receptor alpha (Homo sapiens) (P10276 whole entry, looked up): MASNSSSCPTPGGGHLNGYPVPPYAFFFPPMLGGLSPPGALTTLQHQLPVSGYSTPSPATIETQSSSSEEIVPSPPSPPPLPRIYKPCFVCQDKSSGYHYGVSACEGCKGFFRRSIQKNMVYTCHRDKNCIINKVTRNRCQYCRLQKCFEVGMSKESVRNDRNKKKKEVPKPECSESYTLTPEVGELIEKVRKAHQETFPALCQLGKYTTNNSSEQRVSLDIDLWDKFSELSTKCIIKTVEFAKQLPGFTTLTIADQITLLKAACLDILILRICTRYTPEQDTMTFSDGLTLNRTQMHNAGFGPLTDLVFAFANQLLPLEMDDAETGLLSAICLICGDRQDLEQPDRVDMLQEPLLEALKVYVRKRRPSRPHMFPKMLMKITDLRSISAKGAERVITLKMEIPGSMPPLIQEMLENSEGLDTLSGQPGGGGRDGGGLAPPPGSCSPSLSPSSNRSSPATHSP
Chain of human Peroxisome Proliferator-activated Receptor alpha (PPARa), PPARA (gene 5465) (Q07869 whole entry, looked up): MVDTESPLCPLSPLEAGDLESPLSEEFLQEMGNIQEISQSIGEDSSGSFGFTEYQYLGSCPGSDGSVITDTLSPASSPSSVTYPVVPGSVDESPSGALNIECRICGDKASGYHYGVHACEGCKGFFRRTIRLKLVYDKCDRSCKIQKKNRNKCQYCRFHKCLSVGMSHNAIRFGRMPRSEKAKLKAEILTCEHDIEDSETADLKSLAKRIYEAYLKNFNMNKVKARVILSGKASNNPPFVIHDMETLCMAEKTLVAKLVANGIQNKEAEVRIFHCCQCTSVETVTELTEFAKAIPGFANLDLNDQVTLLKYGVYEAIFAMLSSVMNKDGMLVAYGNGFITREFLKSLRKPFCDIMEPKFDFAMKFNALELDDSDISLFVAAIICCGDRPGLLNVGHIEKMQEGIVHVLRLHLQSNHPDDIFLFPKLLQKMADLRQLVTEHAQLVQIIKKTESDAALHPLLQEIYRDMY
T1 sequence (P03372 whole entry, looked up, the tested form may be a part): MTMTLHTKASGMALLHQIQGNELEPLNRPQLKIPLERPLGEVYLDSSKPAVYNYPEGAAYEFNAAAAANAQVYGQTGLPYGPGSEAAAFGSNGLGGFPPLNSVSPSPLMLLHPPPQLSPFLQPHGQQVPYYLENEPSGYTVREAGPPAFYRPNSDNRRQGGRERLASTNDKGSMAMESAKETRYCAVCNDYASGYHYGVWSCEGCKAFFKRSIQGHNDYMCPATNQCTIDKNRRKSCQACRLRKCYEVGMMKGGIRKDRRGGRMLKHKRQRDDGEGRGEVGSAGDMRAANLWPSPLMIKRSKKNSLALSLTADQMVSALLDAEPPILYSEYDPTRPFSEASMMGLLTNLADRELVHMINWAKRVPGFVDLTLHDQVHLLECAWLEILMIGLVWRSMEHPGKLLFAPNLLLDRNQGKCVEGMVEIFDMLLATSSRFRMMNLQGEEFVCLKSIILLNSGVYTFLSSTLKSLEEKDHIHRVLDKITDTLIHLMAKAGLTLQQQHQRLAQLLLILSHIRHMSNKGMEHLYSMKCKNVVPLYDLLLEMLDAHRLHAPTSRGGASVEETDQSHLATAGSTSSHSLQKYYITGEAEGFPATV
T1 sequence (Q92731 whole entry, looked up, the tested form may be a part): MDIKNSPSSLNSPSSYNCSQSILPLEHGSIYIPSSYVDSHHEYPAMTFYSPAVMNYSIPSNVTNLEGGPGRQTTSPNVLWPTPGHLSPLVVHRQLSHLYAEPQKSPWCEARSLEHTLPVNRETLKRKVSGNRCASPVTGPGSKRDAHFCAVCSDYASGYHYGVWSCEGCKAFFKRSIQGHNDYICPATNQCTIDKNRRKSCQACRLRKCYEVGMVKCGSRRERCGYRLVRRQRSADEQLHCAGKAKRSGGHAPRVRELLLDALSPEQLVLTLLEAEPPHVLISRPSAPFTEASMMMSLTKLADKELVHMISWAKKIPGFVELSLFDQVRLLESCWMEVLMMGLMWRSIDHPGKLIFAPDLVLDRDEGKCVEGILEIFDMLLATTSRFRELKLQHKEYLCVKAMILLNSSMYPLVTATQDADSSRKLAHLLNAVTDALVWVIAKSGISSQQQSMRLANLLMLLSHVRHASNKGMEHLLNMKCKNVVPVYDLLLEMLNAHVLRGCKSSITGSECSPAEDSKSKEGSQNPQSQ
Chain of Estrogen receptor (Homo sapiens) (P03372 whole entry, looked up): as the sequence (P03372 whole entry, looked up, the tested form may be a part) above
Chain of Androgen Receptor/SRC-1 Co-activator, AR (gene 367) (P10275 whole entry, looked up, the tested form may be a part): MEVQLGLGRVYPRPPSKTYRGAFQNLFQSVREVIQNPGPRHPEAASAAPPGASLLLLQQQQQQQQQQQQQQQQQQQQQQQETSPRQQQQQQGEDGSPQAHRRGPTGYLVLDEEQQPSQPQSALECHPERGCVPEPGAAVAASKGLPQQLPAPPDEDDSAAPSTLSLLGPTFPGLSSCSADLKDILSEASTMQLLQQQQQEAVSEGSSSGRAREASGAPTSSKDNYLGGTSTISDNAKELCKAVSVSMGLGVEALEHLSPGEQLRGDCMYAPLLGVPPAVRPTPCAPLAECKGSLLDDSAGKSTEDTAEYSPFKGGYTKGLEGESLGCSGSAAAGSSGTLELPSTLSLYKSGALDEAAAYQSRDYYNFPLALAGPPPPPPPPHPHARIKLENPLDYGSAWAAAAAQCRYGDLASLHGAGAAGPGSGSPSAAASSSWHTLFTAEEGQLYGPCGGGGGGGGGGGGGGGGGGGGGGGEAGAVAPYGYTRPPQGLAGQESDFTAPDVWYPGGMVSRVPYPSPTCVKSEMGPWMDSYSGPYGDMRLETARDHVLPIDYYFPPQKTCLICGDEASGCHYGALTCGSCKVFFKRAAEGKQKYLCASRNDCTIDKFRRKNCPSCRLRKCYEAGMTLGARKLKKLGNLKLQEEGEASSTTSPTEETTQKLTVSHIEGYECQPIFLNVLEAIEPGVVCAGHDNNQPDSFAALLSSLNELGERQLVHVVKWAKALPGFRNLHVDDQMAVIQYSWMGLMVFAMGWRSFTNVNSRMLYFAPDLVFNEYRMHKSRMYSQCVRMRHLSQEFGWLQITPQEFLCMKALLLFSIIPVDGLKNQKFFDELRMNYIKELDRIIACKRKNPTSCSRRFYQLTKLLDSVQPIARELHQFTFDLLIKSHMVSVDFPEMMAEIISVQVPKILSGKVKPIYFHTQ
Chain of bovine Estrogen Receptor (ER), ESR1 (gene 407238) (P49884 whole entry, looked up): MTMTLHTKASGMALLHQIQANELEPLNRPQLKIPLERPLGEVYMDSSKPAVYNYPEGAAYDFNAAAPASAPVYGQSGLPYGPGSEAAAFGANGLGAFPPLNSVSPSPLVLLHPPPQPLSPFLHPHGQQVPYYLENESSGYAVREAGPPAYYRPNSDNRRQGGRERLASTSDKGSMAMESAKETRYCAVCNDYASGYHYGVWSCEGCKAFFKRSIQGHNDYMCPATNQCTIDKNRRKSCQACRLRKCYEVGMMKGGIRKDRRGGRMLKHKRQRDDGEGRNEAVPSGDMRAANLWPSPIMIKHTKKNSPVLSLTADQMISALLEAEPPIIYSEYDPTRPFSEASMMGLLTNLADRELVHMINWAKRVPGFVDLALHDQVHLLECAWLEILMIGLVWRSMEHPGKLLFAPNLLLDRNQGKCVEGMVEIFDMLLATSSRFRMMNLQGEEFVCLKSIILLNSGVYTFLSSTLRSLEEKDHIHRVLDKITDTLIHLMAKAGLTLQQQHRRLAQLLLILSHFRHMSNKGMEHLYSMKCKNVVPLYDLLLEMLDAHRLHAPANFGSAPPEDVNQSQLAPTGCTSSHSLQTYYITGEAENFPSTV
Chain of PGR (gene 5241) (P06401 whole entry, looked up): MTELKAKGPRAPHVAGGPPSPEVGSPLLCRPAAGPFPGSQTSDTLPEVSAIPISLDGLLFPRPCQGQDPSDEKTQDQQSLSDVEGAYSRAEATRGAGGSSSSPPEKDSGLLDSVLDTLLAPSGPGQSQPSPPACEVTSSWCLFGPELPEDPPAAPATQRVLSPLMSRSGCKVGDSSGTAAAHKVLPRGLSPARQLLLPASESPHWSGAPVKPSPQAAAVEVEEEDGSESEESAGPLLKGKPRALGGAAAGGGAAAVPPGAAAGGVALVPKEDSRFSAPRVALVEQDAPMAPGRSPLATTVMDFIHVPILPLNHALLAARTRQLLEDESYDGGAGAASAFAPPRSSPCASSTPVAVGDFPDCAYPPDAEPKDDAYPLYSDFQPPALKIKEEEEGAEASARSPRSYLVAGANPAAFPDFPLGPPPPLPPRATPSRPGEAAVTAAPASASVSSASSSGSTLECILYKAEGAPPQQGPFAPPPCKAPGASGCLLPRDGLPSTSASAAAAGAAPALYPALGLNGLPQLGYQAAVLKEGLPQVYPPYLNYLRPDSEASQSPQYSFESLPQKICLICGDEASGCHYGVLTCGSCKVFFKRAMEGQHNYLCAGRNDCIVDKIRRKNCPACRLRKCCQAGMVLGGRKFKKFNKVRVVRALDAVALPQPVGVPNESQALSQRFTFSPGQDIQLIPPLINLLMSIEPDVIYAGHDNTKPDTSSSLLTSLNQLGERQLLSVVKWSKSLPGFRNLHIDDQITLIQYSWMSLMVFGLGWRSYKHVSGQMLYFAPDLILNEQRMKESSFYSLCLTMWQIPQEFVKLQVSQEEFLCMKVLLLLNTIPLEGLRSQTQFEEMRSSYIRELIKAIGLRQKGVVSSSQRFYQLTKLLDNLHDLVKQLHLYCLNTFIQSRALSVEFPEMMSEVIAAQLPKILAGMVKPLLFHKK

`CCc1ccccc1O`: the call in assay [1], in [2], in [3], in assay [4], in assay [5] and in assay [6] was inactive.
As to `C[C@]12CC[C@@H]3c4ccc(O)cc4CC[C@H]3[C@@H]1C[C@@H](O)[C@@H]2O`, the result in assay [7] was inactive. In the assay with PGR (gene 5241), the AC50 is 35.4 µM (active).
In the case of `O=C(c1ccccc1)c1ccccc1`, in [8], the compound was called inactive.
`NCc1cccc(CN)c1`: the outcome in [1], in assay [2], in assay [3], in [4], in [5] and in [6] was inactive.
As to `NCCN`, the outcome in assay [3], in assay [4] and in assay [9] was inactive.
`CCCCCCCCCCCC`: the AC50 in [10] is 3.51 µM (active); in [9], 7.45 µM (active).
With `Oc1ccc(Cc2ccccc2O)cc1`, the outcome in [1] and in assay [2] was inactive.
`COc1cc([N+](=O)[O-])ccc1N`: the call in assay [3], in assay [4], in assay [5], in [8] and in [6] was inactive.
Consider `CC(O)COc1ccccc1` (configuration not stated), for which the outcome in assay [8] was inactive.
Turning to `CCCCCCCCCCCCOC(=O)c1cc(O)c(O)c(O)c1`, the call in assay [1] and in [4] was inactive. Further, the AC50 in assay [3] is 11.9 µM (active); in assay [5] it was 11.9 µM (active); in assay [6], 11.9 µM (active); in [10], 36.9 µM (active).
`CCCCCCc1ccc(N)cc1`: the compound was classed as inactive in [1], in assay [2], in [3] and in [8]. For the same compound, the AC50 in assay [4] was 67.3 µM (active); in [5], 30.1 µM (active); in assay [6] it was 21.4 µM (active).
In the case of `CCCCCCC(C)(C)C(=O)O`, the call in assay [3], in assay [4], in assay [5], in assay [8] and in assay [6] was inactive.
Regarding `CCCCC(CC)C(=O)O` (configuration not stated), the outcome in assay [9] was inactive.
As to `c1cc[nH]c1`, in the assay with PGR (gene 5241), the compound was classed as inactive.
`NNc1nc(-c2ccc([N+](=O)[O-])cc2)cs1`: the result in assay [2] was inactive.
Consider `CCOC(=O)c1nc(C(Cl)(Cl)Cl)n(-c2ccc(Cl)cc2Cl)n1`, for which the call in [1] and in assay [2] was inactive.
Regarding `Cc1cc(Cc2cc(C)cc(C(C)(C)C)c2O)c(O)c(C(C)(C)C)c1`, the compound was called inactive in assay [2], in assay [3], in assay [4] and in assay [6].
For the compound `O=C(Nc1ccc(Cl)c(Cl)c1)c1cc(Cl)cc(Cl)c1O`, in assay [2], the AC50 is 25 µM (active).
As for `CCCCCCCCCCCCCC[n+]1ccccc1`, the outcome in [2] was inactive.
Regarding `CCCCc1ccc2ccccc2c1S(=O)(=O)O`, the result in assay [3], in [4], in assay [5], in [8], in [6] and in assay [9] was inactive.
In the case of `CC(=O)Nc1ccc(O)cc1`, in [8], the call was inactive.
As to `C=CC(=O)OCC(CO)(COCC(COC(=O)C=C)(COC(=O)C=C)COC(=O)C=C)COC(=O)C=C`, the compound was called inactive in assay [1] and in assay [2].
In the case of `CCC1CO1` (configuration not stated), the AC50 in assay [7] is 5 µM (active).
Take `O=C(O)c1cccc(C(=O)O)n1`: the compound was classed as inactive in assay [3], in assay [4], in assay [5] and in assay [6].
Turning to `CC1=CC(=O)c2ccccc2C1=O`, the call in assay [1] and in assay [2] was inactive.
For `O=C1NS(=O)(=O)c2ccccc21`, the result in assay [10] was inactive.
Regarding `Oc1c(Cl)cc(Cl)cc1Sc1cc(Cl)cc(Cl)c1O`, the compound was called inactive in [1] and in [2].
Turning to `CCCCCCCCCCCCCCC`, the outcome with PGR (gene 5241) was inactive.
As for `CCCCCCCCCC=CCC1CC(=O)OC1=O` (configuration not stated), the compound was classed as inactive in assay [3], in [4], in assay [5], in [8] and in [6].
